High-throughput results from PubChem.
Compounds with a hit are over-represented: about 9.4% of the library has one in this group of screens.
SMN2 splice up: qHTS Assay for Enhancers of SMN2 Splice Variant Expression; HEK293 SMN2-luciferase splicing reporter, luminescence, 30-36 h; Potency, µM (doses to about 46.1 µM), hits mostly activators; 210,000 compounds, 2.8% hits; note: nearly all actives have a fitted effect of over 55% in size
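qHTS luciferase splicing reporter: luminescence rises when SMN2 exon 7 is included in transfected HEK293 cells. Compound exposure lasted 30-36 h at 37C, with 4.5 mM final sodium butyrate as control, followed by a ONE-Glo read.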
NPC1 prom act: qHTS Assay for NPC1 Promoter Activators; AID 485313, 2010; 320,000 compounds, 2.4% hits; Huh7 NPC1 promoter luciferase reporter, 24 h; Potency, µM (highest dose often 9.22 µM), usual class: activators; note: nearly all actives have a fitted effect of over 60% in size
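Readout is luciferase luminescence, reflecting NPC1 promoter activation in stably transfected Huh7 cells after 24 h compound exposure at 37 °C in reduced-serum medium with 10% FBS.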
ELG1 genotox: qHTS screen for small molecules that induce genotoxicity in human embryonic kidney (HEK293T) cells expressing luciferase-tagged ELG1. HEK293T ELG1-luciferase reporter, luminescence, 16 h. Potency, µM (series often up to 46 µM), usual class: activators. 330,000 compounds, 1.3% hits. AID 504466, 2011; note: nearly all actives have a fitted effect of over 60% in size
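Reporter readout depends on ELG1 protein level, which increases with genetic stress. After 16 hr compound exposure at 37 °C, luciferase activity was quantified using ONE-Glo.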
FLuc modulator: qHTS profiling assay for firefly luciferase inhibitor/activator using purifed enzyme and Km concentrations of substrates (counterscreen for miR-21 project) | 360,000 compounds, 6.9% hits | Luciferin 4-monooxygenase (Photinus pyralis), P08659 | purified FLuc, Km substrates, luminescence inhibition | Potency, µM (series often up to 57.5 µM), most hits filed as inhibitors; note: nearly all actives have a fitted effect of over 55% in size
Target sequence (P08659 whole entry, looked up): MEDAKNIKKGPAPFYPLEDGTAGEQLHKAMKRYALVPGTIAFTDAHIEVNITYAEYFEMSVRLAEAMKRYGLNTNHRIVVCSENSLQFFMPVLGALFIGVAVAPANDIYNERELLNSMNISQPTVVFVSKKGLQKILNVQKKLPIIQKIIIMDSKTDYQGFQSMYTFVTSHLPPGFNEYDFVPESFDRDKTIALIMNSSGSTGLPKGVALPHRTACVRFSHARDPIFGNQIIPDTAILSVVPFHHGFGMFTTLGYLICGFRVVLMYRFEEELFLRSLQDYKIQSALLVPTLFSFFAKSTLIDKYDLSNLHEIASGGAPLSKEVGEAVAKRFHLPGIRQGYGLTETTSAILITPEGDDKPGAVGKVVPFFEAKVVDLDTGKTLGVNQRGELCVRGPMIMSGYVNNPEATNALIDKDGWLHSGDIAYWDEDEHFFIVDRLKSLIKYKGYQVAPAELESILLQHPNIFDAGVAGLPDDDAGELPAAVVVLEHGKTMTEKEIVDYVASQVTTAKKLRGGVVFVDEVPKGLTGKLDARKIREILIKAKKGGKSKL
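Purified P. pyralis luciferase, 10 nM final, with Km-level 10 uM D-luciferin and 10 uM ATP in 50 mM Tris acetate pH 7.5, 10 mM Mg acetate, 0.01% Tween-20, 0.05% BSA; 6-point qHTS titration about 60 µM downward; luminescence read.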
ELG1 DNA repair: qHTS screen for small molecules that inhibit ELG1-dependent DNA repair in human embryonic kidney (HEK293T) cells expressing luciferase-tagged ELG1; HEK293T ELG1-luciferase reporter, luminescence, 16 h; DNA damage induced by 5-fluorouridine; Potency, µM (top dose mostly 46.1 µM), actives largely listed as inhibitors; AID 504467, 2011; 330,000 compounds, 2.3% hits; note: nearly all actives have a fitted effect of over 55% in size
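Luminescence from the luciferase reporter, measured 30 min after ONE-Glo reagent at room temperature, was the read-out. Beforehand, 2,000 cells per well were exposed for 16 hr at 37 °C to 5-fluorouridine together with compound or vehicle.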
Rab9 prom act: qHTS Assay for Rab9 Promoter Activators; Huh7 Rab9 promoter-luciferase reporter, luminescence, 24 h; Potency, µM (titrated, usually from 9.22 µM), hits mostly activators; 320,000 compounds, 2.8% hits; AID 485297, 2010; note: nearly all actives have a fitted effect of over 60% in size
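Huh7 cells stably carrying a Rab9 promoter-luciferase reporter, 1500 cells per well in OP-MEM I with 10% FBS, treated with compound 24 hours at 37C. Luciferase activity read by luminescence after 10 minutes with Amplite reagent.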
Numbers stand for hits; . = inactive; ? = inconclusive; / = no result given; [ ] = dose if it differs, or a comment. Calls come from the whole dose curve; as a rule, active = well fitted curve in the direction sought with a large enough effect; inconclusive = small, poorly fitted or top-dose-only effect, or another doubt; inactive = no such curve, though single readings can be large; an effect the other way counts as inactive or inconclusive.

SMILES	SMN2 splice up	NPC1 prom act	ELG1 genotox	FLuc modulator	ELG1 DNA repair	Rab9 prom act
Cc1c(C)c2ccc(OCC(=O)NCc3ccccn3)cc2oc1=O	/	.	.	.	.	.
COc1ccc(-c2cn(Cc3ccc(C)cc3)nn2)cc1	/	3.98µM	?	?	?	2.82µM
O=C(Oc1ccc(Oc2ccccc2)cc1)N1CCC(O)CC1	/	?	?	16.9µM	?	?
COc1ccc(-n2c(-c3ccccc3)c[n+]3c2CCC3)cc1	/	.	.	.	?	.
O=C(CCn1c(=O)[nH]c2ccsc2c1=O)N1CCN(c2ccc([N+](=O)[O-])cc2)CC1	/	.	.	.	18.3µM	.
COc1ccccc1NC(=O)COC(=O)C1CC2C=CC1C2 (stereo not drawn)	.	.	.	24µM	?	.
CCOc1ccc(NC(=O)CSc2nnc(-c3ccc(C)cc3)c(-c3ccc(C)cc3)n2)cc1	/	/	/	.	/	/
O=C(O)COc1ccc(NC(=O)c2ccc3c(c2)C(=O)N(C2CCCCC2)C3=O)cc1	/	.	.	.	?	.
CCOC(=O)c1oc2ccc(CNCCO)c(Cl)c2c1C	.	.	?	17µM	?	.
COc1ccccc1N(C(=O)c1snc(C(N)=O)c1N)C(C(=O)NCc1ccccc1)c1ccc(O)cc1 (stereo not drawn)	/	.	.	.	.	.
Cn1c2ccccc2c2c(C(=O)NCC3CCCO3)cn(C3CCCC3)c(=O)c21 (stereo not drawn)	.	.	.	17µM	?	.
Clc1ccc(-c2cnc(Oc3ccccc3)nc2)cc1	14µM	0.79µM	?	2.7µM	?	2.8µM
CC(=O)N1CCN(c2ccc(NCc3ccc(C)s3)cc2)CC1	.	.	.	.	.	.
N#Cc1ccc(-c2ccccc2)nc1SCC(=O)c1cccc(Cl)c1	.	.	.	.	.	.
Cc1ccc(OCCOc2cccc3ccc(C)nc23)c([N+](=O)[O-])c1	.	.	.	21µM	.	.
O=C(Cc1nc(=O)c2ccccc2s1)Nc1ccccc1	2.5µM	0.71µM	?	0.54µM	?	0.32µM
Cc1cc(C)nc(S/C=C/C(=O)c2ccccc2F)n1	/	.	?	1.51µM	?	.
CN(C)S(=O)(=O)c1ccc2c(c1)Cc1cc(S(=O)(=O)N(C)C)ccc1-2	/	.	.	.	2.31µM	.
O=C(N/N=C/c1ccccc1)c1cc(-c2ccc3c(c2)OCO3)n[nH]1	.	.	.	.	.	.
Cc1ncc(CC(=O)n2cc(C(=O)c3cc(F)ccc3O)cn2)s1	.	.	.	.	.	.
CCCn1c(N)c(C(=O)CN(C)CC(=O)Nc2ccccc2C(F)(F)F)c(=O)[nH]c1=O	/	.	.	/	9.2µM	.
O=C(CSc1nnc(NC(=O)c2ccc(F)cc2F)s1)NC1CC1	/	?	?	7.6µM	?	?
COc1ccc(C(=O)/C=C/Nc2ccc(S(=O)(=O)Nc3onc(C)c3C)cc2)cc1	.	.	.	7.6µM	?	.
CCC(C)NC(=O)CSc1nc2cc3c(cc2c(=O)n1CCCCCC(=O)NCc1ccc2c(c1)OCO2)OCO3 (stereo not drawn)	/	/	/	.	/	/
COc1ccc(C(C(=O)NCC2CCCO2)N(Cc2ccco2)C(=O)c2snc(C(N)=O)c2N)cc1OC (stereo not drawn)	/	.	.	.	.	.
SMILES	SMN2 splice up	NPC1 prom act	ELG1 genotox	FLuc modulator	ELG1 DNA repair	Rab9 prom act
Cc1nc2cc(NS(=O)(=O)c3ccccc3)ccc2n1C	.	.	.	.	.	.
Cc1ccc(N=C2NC(=O)/C(=C/C=C/c3ccco3)S2)cc1	?	.	.	?	.	.
CCOCCCNC(=O)c1cc(=O)[nH]c2ccc(S(=O)(=O)N3CCCC3)cc12	.	/	/	.	/	/
O=c1oc2c(CN3CCOCC3)c(O)ccc2c2ccccc12	.	3.98µM	.	?	?	.
Cc1cc(C)nc(NS(=O)(=O)c2ccc(NC(=O)CSc3nc(-c4ccccc4)c(C#N)c(=O)[nH]3)cc2)n1	.	.	.	11µM	.	.
COc1ccc(-c2ccc(SCC(=O)c3ccc(F)cc3)nn2)cc1OC	.	.	.	13µM	.	.
Cc1nc(C)c(-c2ccc(SCC(=O)Nc3ccc(C)c(Cl)c3)nn2)s1	/	.	.	?	.	.
COc1ccc(C2c3c(oc4cc(C)cc(C)c4c3=O)C(=O)N2Cc2ccco2)cc1OC (stereo not drawn)	.	/	/	.	/	/
Cc1cccc2c(N=NC(=O)c3ccc(NS(=O)(=O)c4cccs4)cc3)c(O)[nH]c12	/	?	.	0.43µM	?	?
CCCCn1c(SCC(=O)Nc2cc(NC(=O)c3ccco3)ccc2C)nc2ccccc2c1=O	.	.	.	.	16µM	.
O=C(COCc1cc(-c2ccc3c(c2)OCO3)on1)NCc1ccc(F)cc1	/	/	/	.	/	/
CC1=CC2=NC(=O)/C(=C\c3cc(C)n(-c4ccc(F)cc4)c3C)C(=N)N2O1	.	.	.	.	.	.
CCCCOC(=O)c1ccc(NC(=O)CSc2nc3c(c(=O)[nH]2)CCC3)cc1	/	/	/	.	/	/
COc1cccc(CNC(=O)c2cnc(N3CCCC3)nc2C)c1	/	/	/	.	/	/
COC(=O)CC1Oc2ccc(C)cc2-n2cc(-c3ccc(F)cc3)nc21 (stereo not drawn)	.	/	/	.	/	/
O=C(Nc1ccc2[nH]c(=O)c(=O)[nH]c2c1)c1cccc(F)c1	?	/	/	.	/	/
Nc1nc(N)nc(-c2cc(O)ccc2O)n1	/	?	.	.	1.2µM	.
CC(C)(C)c1c2c(c(C(C)(C)C)c3c1OCN(Cc1ccccc1)C3)OCN(Cc1ccccc1)C2	.[9.22 µM]	/	/	/	/	/
CCCCNc1nc(N)nc(-c2cc(Cl)ccc2O)n1	6.3µM	3.5µM	?	9.5µM	?	2.8µM
Cc1nnsc1C(=O)Nc1ccc(S(=O)(=O)N2CCCC(C)C2)cc1 (stereo not drawn)	/	.	.	.	.	.
Cc1ccc(OCc2nnc(SCC(=O)c3ccccc3)n2-c2ccccc2)cc1	.	.	.	.	23µM	.
Cc1cc(C(=O)COC(=O)c2cc(Cl)c(O)c(Cl)c2)c(C)n1C	/	.	.	16.9µM	?	.
O=C(CCCN1C(=O)/C(=C\c2ccccc2)SC1=S)Nc1cccc(C(=O)O)c1	/	.	.	?	.	.
